From PubChem
CYP2C19 inh: inhibitors of human CYP2C19; inhibition, % at 5 µM; P33261; AID 778; 96,000 compounds, 21% hits; CYP2C19 Supersomes, luciferin-H EGE luminescence, 30 min;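 active = CYP2C19 inhibition above a set limit at 5 µM in the primary screen, cut at about 50% in these data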;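 also: plate controls were negative control wells for no effect and 2.5 mM tranylcypromine positive control for full effect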
Target sequence (P33261 whole entry, looked up): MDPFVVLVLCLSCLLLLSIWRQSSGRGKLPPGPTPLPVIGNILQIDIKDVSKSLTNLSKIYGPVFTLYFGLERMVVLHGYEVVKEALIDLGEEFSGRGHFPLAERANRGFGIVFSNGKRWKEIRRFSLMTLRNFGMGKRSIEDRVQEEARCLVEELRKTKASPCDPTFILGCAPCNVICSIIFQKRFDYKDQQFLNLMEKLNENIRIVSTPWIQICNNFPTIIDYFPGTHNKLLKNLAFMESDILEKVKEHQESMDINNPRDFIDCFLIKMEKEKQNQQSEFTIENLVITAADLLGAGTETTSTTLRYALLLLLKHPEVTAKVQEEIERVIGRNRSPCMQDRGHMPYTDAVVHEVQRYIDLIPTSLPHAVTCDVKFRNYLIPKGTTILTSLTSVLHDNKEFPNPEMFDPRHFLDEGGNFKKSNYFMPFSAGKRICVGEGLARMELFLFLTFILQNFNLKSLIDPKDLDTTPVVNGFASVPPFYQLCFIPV
CYP2C19 activ: activators of human cytochrome P450 2C19; 96,000 tested, under 10 active; P33261; activation factor at 5 µM; recombinant CYP2C19, luciferin-H EGE luminescence; hits give high values; 0 = fully inhibited enzyme, 1 = untreated enzyme; AID 1025;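 active = activation factor of at least 2 at 5 µM in the primary screen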;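 also: 0 = wells with 2.5 mM tranylcypromine and 1 = vehicle-only wells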
CYP2C9 activ: increases human cytochrome P450 2C9 activity. recombinant CYP2C9, luciferin-H conversion, luminescence; hits give high values; factor 1 = untreated enzyme, 0 = blocked. activation factor at 5 µM. 96,000 compounds, 1.4% hits. AID 1024;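 active = activation factor of 2 or more for CYP2C9 at a 5 µM dose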;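 also: 0 = sulfaphenazole-blocked wells and 1 = vehicle-only wells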
CYP2C9 inhib: inhibitors of human CYP2C9; P11712; CYP2C9 Supersomes, luciferin-H conversion, luminescence; inhibition, % at 5 µM; 96,000 compounds, 20% hits;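 active = blocking of liver enzyme CYP2C9 beyond about 50% at 5 µM, limit read from the data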
An asterisk follows results filed as active; . = no result shown. Shown are actives, neighbours in structure and some others; about 31% of the full set was active somewhere.

SMILES | CYP2C19 inh | CYP2C19 activ | CYP2C9 activ | CYP2C9 inhib
O=C(NCc1ccccn1)/C(=N/O)c1ccccc1 | 3 | 1 | 1.1 | -5
CC1(C)CC(=O)C=C(NCC(=O)O)C1 | 1 | 1 | 1 | -3
Cc1cc(=O)oc2cc(OCC3CC(c4ccc(N(C)C)cc4)=NO3)ccc12 (stereo not drawn) | 10 | 0.9 | 0.9 | 15
O=C(COc1ccccc1)NCCSc1ccccc1 | 97* | 0 | 0.4 | 60*
CCn1cc(S(=O)(=O)CC(=O)Nc2ccc(C)cc2)c2ccccc21 | 90* | 0.1 | 0.7 | 32
Cc1ccccc1S(=O)(=O)Cc1ccc(C(=O)NCc2cccnc2)o1 | 98* | 0 | 0.3 | 67*
N#CC1=C(N)N(c2ccccc2)C(c2cccc([N+](=O)[O-])c2)C1(C#N)C#N (stereo not drawn) | 38 | 0.6 | 0.5 | 53*
COc1cccc(NC(=O)N2CCCC(C(=O)Nc3ccccc3OC)C2)c1 (stereo not drawn) | 4 | 1 | 1.6 | -60
COc1ccc(Br)cc1/C=N/NC(=O)c1ccc(COc2ccc3c(c2)CCC3)o1 | 30 | 0.7 | 0.6 | 43
Cc1noc(/C=C/N(C)C)c1S(=O)(=O)N1CCCC(C(=O)NC2CCCCC2)C1 (stereo not drawn) | 10 | 0.9 | 0.6 | 44
CC(C)n1nnnc1SCC(=O)c1ccc2c(c1)OCCO2 | 63* | 0.4 | 1 | 4
CCOc1ccccc1N1CC(O)=C(c2nc3ccccc3s2)C1=N | 59* | 0.4 | 0.4 | 58*
O=C(c1ccccc1C(F)(F)F)N1CCN(S(=O)(=O)c2ccccc2)CC1 | 87* | 0.1 | 0.9 | 7
Cc1ccc(-n2c(SCC(=O)N3CCOCC3)nnc2-c2ccncc2)cc1 | 72* | 0.3 | 0.9 | 12
C=CCn1c(COc2cccc3ccc(C)nc23)nnc1SCC(N)=O | -3 | 1 | 1.1 | -14
Cc1cc(=O)oc2cc(OCC3CC(c4ccc(Cl)cc4)=NO3)ccc12 (stereo not drawn) | 51* | 0.5 | 0.6 | 43
O=C(COC(=O)c1ccco1)NCc1cccs1 | 38 | 0.6 | 0.9 | 6
COc1ccc(CCNC(=O)C(=O)NCc2ccccc2)cc1OC | 2 | 1 | 0.9 | 15
CC(C)OCCCNCc1cccs1 | -11 | 1.1 | 1.1 | -12
c1ccc(Oc2nc(Oc3ccccc3)nc(N3CCOCC3)n2)cc1 | 60* | 0.4 | 0.5 | 49
CC(C)N(C(=O)CSc1nc2ccccc2n1-c1ccccc1)C(C)C | 51* | 0.5 | . | .
CCCC(=O)c1c[nH]c(C(=O)NCCc2ccccn2)c1 | -3 | 1 | 1 | 1
Cn1c(=O)c2cn(Cc3ccc(Cl)cc3)cc2n(C)c1=O | 63* | 0.4 | 0.4 | 58*
Cc1[nH]nc2c1C(C1CC=CCC1)C(C#N)=C(N)O2 (stereo not drawn) | 24 | 0.8 | 0.5 | 46
CCOCc1nnc(NC(=O)CCc2ccccc2)s1 | 35 | 0.6 | 0.7 | 34
SMILES | CYP2C19 inh | CYP2C19 activ | CYP2C9 activ | CYP2C9 inhib
CCCC1=[N+](CC)CCn2c(C)ccc21 | -9 | 1.1 | 1.2 | -16
OC(CNCCc1ccccc1)c1ccccc1 (stereo not drawn) | 67* | 0.3 | 1 | 0
O=C(CN1C(=O)NC2(CCCCCC2)C1=O)NCc1ccco1 | 7 | 0.9 | 0.9 | 6
O=S(=O)(NCCn1ccc2ccccc21)c1ccccc1 | 100* | 0 | 0.3 | 70*
Cc1nc2c(C(=O)N3CCOCC3)cnn2c(C)c1Cc1cccc(Cl)c1 | 31 | 0.7 | 0.8 | 24
O=C(CCSc1nnc(-c2ccncc2)o1)Nc1ccccc1 | 86* | 0.1 | 0.2 | 85*
COC(=O)c1cc(OC)c(OC)cc1NC(=O)CSc1ccccc1 | 65* | 0.3 | 0.9 | 7
CCc1nnc(NC(=O)c2ccc(-c3cccc(C(F)(F)F)c3)o2)s1 | 34 | 0.7 | 0.9 | 7
Cc1cccc(C2CC(c3ccccc3)Nc3ncnn32)c1 (stereo not drawn) | 98* | 0 | 0.4 | 61*
COc1cccc(-c2nc(CS(=O)(=O)CC(=O)NCCCN3CCc4ccccc4C3)c(C)o2)c1 | 10 | 0.9 | 0.8 | 16
CCn1c(C)nc2cc(C(=O)n3cc(C(=O)c4cc(F)ccc4O)cn3)ccc21 | 15 | 0.9 | 1.4 | -40
O=C(Nc1ccc(O)cc1C(=O)O)c1ccc2c(c1)C(=O)N(Cc1ccco1)C2=O | -2 | 1 | 0.4 | 60*
COc1ccccc1N1CCN(S(=O)(=O)Cc2ccccc2Cl)CC1 | 73* | 0.3 | 4.3* | -331
CN1C(=O)c2cccc3c(S(=O)(=O)NCc4ccco4)ccc1c23 | 94* | 0.1 | 0.2 | 79*
CC(C)(C)NC(=O)NC(=O)COc1ccccn1 | -18 | 1.2 | 1.3 | -27
CC1CN(C2CCN(C(=O)c3cccc(Cl)c3)CC2)CC(C)O1 (stereo not drawn) | 21 | 0.8 | 0.9 | 7
